Measured values from the supplement of paper PMC11732987, “Enantioselective OTUD7B fragment discovery through chemoproteomics screening and high-throughput optimisation” (Communications Chemistry, 2025).

Experiments:
Experiment in all cases: log2 ratio of Biotin-Ahx-Ub-VS probe labelling (fragment/DMSO); higher = less target engagement (more negative = stronger competition), active = hit call of the paper (q ≤ 0.05, log2 ratio ≤ -1)
Conditions in all cases: compound concentration: 200 uM; treatment time: 3 h
[1] = target: USP9X (UniProt Q93008)
USP9X, sequence (Q93008 whole entry, the tested form may be a part): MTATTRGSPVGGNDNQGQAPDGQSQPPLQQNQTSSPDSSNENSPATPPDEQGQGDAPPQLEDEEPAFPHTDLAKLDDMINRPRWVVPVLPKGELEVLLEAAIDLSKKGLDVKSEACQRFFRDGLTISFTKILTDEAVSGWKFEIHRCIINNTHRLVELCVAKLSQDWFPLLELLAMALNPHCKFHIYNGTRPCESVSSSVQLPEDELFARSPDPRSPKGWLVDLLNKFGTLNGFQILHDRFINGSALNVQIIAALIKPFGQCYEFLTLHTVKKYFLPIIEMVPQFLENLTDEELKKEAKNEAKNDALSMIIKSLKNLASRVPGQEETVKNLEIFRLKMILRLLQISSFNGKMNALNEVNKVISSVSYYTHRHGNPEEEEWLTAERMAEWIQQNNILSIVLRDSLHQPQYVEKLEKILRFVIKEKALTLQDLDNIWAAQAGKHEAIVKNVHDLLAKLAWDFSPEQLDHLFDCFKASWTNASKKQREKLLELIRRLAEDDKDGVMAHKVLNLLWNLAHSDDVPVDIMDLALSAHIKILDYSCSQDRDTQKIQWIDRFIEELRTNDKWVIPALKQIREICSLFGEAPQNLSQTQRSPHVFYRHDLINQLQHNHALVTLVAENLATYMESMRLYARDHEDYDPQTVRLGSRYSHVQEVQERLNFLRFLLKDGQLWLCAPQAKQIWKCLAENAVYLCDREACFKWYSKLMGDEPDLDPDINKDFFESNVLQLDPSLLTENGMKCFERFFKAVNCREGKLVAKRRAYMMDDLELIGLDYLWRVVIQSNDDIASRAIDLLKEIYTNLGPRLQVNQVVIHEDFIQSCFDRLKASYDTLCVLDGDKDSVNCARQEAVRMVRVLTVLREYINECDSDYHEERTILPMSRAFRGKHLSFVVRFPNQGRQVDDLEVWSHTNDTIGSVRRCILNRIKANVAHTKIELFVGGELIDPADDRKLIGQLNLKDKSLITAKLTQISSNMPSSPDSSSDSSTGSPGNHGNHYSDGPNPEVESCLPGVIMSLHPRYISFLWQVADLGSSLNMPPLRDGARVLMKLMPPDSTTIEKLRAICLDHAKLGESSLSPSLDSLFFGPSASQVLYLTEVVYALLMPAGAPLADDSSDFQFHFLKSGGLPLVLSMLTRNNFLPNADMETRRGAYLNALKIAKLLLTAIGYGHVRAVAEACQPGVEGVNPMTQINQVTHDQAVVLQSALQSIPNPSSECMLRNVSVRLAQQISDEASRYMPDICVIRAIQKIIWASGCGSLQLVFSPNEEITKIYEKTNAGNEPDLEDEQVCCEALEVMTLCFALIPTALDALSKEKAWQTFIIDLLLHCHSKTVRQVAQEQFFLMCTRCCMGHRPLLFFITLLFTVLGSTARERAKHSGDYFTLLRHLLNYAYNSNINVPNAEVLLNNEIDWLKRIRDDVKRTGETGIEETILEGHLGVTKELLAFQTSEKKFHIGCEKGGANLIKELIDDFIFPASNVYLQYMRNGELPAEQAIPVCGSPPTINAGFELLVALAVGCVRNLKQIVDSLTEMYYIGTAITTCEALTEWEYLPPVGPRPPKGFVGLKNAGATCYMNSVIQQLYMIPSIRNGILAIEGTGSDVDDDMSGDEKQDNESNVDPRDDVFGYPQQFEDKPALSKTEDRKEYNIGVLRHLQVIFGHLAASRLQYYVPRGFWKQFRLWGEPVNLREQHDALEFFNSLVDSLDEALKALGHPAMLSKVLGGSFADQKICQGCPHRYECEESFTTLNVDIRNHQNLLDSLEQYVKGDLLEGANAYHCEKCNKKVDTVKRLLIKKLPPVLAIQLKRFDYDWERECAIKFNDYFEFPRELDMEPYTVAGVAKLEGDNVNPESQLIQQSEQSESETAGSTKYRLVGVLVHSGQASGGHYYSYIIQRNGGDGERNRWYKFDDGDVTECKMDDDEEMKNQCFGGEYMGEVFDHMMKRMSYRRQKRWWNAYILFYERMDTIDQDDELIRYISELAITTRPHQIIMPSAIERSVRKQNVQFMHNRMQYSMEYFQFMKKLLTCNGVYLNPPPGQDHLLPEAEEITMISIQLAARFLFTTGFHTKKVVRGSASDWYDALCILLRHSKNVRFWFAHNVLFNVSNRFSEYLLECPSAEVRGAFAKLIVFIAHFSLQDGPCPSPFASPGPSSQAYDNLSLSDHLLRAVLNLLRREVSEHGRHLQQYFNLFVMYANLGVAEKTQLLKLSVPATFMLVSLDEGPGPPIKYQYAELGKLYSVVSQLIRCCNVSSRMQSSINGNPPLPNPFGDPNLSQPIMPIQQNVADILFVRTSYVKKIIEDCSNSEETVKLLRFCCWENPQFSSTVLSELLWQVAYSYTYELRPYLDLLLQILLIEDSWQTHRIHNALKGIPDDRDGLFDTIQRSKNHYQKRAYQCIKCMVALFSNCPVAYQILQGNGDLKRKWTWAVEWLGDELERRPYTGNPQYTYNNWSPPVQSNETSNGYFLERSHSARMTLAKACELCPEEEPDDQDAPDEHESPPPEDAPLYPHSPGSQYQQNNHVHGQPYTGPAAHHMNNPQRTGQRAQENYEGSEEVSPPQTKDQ
Outline: (§1)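 In triplicate, 495 µg of HEK293T lysate per sample was incubated with fragment at 200 µM or vehicle for 3 h. Biotin-Ahx-Ub-VS was then added to 0.5 µM final for 1 h, and labelled DUBs were captured with NeutrAvidin, digested with LysC and trypsin, and measured by diaPASEF LC-MS/MS. Data are average log2 fragment/vehicle ratios by unpaired t-test from global-median-normalised Spectronaut label-free quantities, restricted to proteins with ≥2 unique peptides.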

[2] = target: UniProt O00487
UniProt O00487, sequence (O00487 whole entry): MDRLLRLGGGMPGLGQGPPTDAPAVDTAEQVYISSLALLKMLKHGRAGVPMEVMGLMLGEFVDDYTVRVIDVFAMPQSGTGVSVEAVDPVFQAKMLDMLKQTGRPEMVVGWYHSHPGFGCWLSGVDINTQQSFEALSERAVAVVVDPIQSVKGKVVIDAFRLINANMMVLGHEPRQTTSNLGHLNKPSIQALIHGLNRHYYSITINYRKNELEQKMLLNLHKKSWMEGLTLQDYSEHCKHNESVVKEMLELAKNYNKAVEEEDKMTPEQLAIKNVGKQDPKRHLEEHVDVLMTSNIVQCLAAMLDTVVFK
Outline: as §1

[3] = target: UniProt O00507
Outline: as §1

[4] = target: UniProt P51784
UniProt P51784, sequence (P51784 whole entry): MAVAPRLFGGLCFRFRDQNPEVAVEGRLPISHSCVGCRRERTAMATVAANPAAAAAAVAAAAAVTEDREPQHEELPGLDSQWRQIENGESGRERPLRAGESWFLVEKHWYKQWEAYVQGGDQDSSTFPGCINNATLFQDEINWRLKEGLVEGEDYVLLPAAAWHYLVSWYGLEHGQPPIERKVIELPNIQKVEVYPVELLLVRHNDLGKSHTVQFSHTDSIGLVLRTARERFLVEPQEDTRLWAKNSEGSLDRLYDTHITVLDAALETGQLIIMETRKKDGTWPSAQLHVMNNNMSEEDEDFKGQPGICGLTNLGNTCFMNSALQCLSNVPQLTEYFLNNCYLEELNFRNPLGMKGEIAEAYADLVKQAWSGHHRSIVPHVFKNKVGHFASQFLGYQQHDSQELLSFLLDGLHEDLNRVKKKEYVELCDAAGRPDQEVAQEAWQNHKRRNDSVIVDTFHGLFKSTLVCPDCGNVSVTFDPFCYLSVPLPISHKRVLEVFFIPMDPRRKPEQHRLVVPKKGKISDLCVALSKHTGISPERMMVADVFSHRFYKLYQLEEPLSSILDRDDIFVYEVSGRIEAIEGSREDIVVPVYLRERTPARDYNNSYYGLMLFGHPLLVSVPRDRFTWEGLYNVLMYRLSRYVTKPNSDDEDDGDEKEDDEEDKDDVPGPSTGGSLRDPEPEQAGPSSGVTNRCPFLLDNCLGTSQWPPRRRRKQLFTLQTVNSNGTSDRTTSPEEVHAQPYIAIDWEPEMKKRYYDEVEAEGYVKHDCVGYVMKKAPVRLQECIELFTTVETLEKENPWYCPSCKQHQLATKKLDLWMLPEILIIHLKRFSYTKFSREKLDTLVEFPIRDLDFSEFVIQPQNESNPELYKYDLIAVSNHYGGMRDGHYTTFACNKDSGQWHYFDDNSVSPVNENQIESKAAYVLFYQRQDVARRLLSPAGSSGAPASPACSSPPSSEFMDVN
Outline: as §1

[5] = target: T1, UniProt Q5T2D3
T1 sequence (whole entry): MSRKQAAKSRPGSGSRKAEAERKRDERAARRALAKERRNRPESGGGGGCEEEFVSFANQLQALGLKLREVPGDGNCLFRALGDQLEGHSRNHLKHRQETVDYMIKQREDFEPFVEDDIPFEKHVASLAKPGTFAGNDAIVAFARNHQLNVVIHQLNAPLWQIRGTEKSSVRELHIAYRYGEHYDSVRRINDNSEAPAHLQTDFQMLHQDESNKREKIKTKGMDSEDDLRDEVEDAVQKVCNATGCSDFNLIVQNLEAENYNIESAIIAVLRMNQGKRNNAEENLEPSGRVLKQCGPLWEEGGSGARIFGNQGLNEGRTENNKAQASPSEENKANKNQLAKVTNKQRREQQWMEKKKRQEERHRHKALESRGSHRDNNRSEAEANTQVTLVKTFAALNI
Outline: as §1

[6] = target: T2, UniProt Q8TE49
T2 sequence (whole entry): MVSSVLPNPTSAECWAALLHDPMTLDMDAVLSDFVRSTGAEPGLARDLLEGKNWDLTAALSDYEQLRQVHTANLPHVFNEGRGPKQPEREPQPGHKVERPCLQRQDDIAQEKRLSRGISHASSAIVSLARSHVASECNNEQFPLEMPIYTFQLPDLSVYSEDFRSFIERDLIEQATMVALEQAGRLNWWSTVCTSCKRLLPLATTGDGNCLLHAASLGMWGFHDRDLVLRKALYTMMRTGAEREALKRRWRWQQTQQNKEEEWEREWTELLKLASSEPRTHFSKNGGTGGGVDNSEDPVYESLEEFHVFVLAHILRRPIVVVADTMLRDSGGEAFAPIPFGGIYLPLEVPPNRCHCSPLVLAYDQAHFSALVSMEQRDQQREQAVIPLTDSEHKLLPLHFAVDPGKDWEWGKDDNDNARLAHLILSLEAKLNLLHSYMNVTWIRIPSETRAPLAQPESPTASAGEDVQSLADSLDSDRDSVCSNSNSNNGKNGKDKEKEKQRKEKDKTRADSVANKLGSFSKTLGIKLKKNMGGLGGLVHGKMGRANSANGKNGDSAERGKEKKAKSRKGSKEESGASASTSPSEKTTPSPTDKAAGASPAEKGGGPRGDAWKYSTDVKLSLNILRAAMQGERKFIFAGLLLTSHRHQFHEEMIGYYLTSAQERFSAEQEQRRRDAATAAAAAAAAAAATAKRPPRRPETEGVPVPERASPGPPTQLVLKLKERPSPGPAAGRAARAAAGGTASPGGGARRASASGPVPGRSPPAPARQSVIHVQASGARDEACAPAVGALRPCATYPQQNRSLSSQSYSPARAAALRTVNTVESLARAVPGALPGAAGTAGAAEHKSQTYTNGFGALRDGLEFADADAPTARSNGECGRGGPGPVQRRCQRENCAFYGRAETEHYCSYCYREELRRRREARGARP
Outline: as §1

[7] = target: T3, UniProt Q9P2H5
T3 sequence (whole entry): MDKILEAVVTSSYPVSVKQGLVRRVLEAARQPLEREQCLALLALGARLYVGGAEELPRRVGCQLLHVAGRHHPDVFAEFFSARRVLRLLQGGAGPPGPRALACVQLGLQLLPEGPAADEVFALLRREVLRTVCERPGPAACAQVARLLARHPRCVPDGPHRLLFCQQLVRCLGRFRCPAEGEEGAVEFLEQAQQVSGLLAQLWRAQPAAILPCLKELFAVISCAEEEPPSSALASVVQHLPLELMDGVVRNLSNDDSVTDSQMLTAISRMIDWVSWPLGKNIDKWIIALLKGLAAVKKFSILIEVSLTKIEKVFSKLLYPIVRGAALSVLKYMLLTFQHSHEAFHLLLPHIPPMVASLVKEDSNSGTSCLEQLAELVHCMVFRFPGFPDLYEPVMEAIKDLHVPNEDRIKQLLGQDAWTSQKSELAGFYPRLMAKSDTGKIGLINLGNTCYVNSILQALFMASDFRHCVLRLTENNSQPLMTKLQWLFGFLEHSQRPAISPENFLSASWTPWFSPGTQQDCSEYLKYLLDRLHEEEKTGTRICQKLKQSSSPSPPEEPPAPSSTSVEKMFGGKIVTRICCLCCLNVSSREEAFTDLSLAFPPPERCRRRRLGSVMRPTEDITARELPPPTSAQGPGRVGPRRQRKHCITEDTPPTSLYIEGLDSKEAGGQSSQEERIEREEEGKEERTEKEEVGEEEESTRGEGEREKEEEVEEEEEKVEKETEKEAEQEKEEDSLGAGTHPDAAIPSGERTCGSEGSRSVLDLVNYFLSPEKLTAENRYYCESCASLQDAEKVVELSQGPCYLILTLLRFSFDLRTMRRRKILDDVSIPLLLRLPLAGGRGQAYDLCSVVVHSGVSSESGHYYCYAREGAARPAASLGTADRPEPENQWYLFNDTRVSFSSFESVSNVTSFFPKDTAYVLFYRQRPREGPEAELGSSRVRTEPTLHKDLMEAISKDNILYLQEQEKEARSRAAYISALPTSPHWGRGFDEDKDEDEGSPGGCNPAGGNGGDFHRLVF
Outline: as §1

[8] = target: T4, UniProt Q9UGI0
T4 sequence (whole entry): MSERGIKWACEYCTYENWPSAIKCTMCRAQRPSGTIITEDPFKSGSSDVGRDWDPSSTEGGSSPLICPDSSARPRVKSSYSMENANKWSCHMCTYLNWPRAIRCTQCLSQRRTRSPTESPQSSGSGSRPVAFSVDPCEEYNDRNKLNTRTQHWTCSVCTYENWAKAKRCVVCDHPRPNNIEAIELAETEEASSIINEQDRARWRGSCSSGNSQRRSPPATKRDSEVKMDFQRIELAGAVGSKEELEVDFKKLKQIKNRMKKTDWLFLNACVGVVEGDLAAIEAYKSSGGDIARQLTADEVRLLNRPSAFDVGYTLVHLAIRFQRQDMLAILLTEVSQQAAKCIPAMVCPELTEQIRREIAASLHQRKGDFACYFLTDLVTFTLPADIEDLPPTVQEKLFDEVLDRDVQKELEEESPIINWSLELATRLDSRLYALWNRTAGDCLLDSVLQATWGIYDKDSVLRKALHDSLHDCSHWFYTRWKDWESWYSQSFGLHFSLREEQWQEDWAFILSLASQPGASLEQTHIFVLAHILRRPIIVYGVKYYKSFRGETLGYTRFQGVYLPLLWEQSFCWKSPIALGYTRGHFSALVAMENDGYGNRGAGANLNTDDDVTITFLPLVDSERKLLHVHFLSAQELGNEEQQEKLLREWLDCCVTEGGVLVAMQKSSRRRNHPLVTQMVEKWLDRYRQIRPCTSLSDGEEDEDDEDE
Outline: as §1

[9] = target: T5, YOD1 (UniProt Q5VVQ6)
T5 sequence (whole entry): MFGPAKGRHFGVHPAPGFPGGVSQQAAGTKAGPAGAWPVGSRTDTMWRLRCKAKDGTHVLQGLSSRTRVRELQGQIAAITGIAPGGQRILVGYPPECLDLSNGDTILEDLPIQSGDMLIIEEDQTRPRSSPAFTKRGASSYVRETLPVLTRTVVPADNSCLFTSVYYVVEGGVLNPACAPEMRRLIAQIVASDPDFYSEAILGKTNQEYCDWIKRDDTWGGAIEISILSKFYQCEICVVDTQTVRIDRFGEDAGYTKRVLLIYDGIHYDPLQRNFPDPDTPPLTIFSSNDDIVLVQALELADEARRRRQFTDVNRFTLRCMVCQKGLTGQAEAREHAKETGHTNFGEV
Outline: as §1

Measured: log2 ratio of Biotin-Ahx-Ub-VS probe labelling

O=C(CCl)N1CCC(C(O)c2ccc(F)cc2)CC1 (centres undefined)
inactive: [1] 0.23 | [2] 0.0841 | [3] -0.0622 | [4] 0.5 | [5] -0.0566 | [6] -0.301 | [7] 0.167 | [8] -0.181 | [9] -0.00174
